# Results published in PubChem BioAssay (EPA / NIEHS).
# Values joined by “and” are separate entries in the source; they are usually repeats but may differ in a detail not shown here. Equal entries are not always repeated. A structure can be active in one record and inactive in another. Active and inactive are the calls of the source. The calls were made as follows: active = hit-call score of the fitted dose curve at least 0.9, where 1 is the maximum; inactive = score below 0.9.
# Read-out: Interleukin-1 alpha (IL1a), IL1A (gene 3552)
# Test: BSK_BE3C_IL1a: BioMAP Diversity Plus: BE3C Assay for Interleukin-1 alpha (IL1a) Biomarker Activity (AID 2283016)
# Conditions: primary human bronchial epithelial cells; actives raise or lower the signal
# Experimental: BSK_BE3C is a cell-based, multiplexed-readout assay that uses bronchial epithelial cell, a human lung primary cell, with measurements taken at 24 hours after chemical dosing in a 96-well plate.BSK_BE3C_IL1a is an assay component measured in the BSK_BE3C assay. It measures IL-1a antibody related to regulation of gene expression using ELISA technology.Data from the assay component BSK_BE3C_IL1a was analyzed into 1 assay endpoint. This assay endpoint, BSK_BE3C_IL1a, was analyzed with bidirectional fitting relative to DMSO as the negative control and baseline of activity. Using a type of binding reporter, gain or loss-of-signal activity can be used to understand changes in the signaling as they relate to the gene IL1A. Furthermore, this assay endpoint can be referred to as a primary readout, because this assay has produced multiple assay endpoints where this one serves a signaling function. To generalize the intended target to other relatable targets, this assay endpoint is annotated to the cytokine intended target family, where the subfamily is interleukins.
# The levels of cell surface (or secreted, indicated by the prefix "s") biomarker endpoints were measured by ELISA. Overt cytotoxicity to cells in confluent adherent cultures (all systems other than the BT system) was assessed by measuring total protein levels using sulforhodamine B (SRB) staining in parallel cultures at the time of biomarker measurements, indicated as SRB endpoints. For proliferation assays for adherent cell types, individual cell types are cultured at sub-confluence and relative cell numbers quantified by SRB staining at time points optimized for each system (48 h: 3C and CASM3C systems; 72 h: BT and HDF3CGF systems; 96 h: SAg system). SRB was performed by staining cells with 0.1% SRB after fixation with 10% TCA and reading wells at 560 nm.Viability and proliferation of PBMC (T cells) was quantified by Alamar Blue reduction for the SAg and BT systems. For PBMC viability (referred to as PBMC Cytotoxicity within the assay endpoint names), cells were plated (75,000/well in a 96-well plate) and then chemical samples added for 1 h before addition of activators, SEB and TSST-1 (20 ng/mL final concentration each). Cells were incubated for 90 h. Then, Alamar Blue (20 uL/well) (Invitrogen, Cat DAL1100) was added for 6 h, and the plates were read with a fluorescence microplate reader at 546/580 nm (excitation/emission). For PBMC proliferation, cells were plated and activated as above but incubated for only 16 h prior to addition of Alamar Blue. Plates were read after 6 h.
SMILES,outcome,AC50
Clc1ccc(C(c2ccc(Cl)cc2)C(Cl)Cl)cc1,inactive,–
Nc1ccc(Oc2ccc(N)cc2)cc1,inactive,–
[As]#[In],inactive,–
ClCCOCCCl,inactive,–
COC(=O)c1ccccc1N,inactive,–
CCC12COCN1COC2,inactive,–
CCC(C)c1ccc(O)cc1 (stereo not given),inactive,–
CCN(CC)N=O,inactive,–
CCCSC(=O)N(CCC)CCC,inactive,–
CCOc1cccc(C2(N3CCN(c4ccccc4)CC3)CCC(C)CC2)c1 (stereo not given),inactive,–
CCCCCCCCCCCCCN1CC(C)OC(C)C1 (stereo not given),inactive,–
[Cl-].[Cl-].[Hg+2],–,31 µM (active)
[O-][Cl+]O,inactive,–
O=P(OCCCl)(OCCCl)OCCCl,inactive,–
CC(C)COC(=O)c1ccccc1C(=O)OCC(C)C,inactive,–
OCCCBr,inactive,–
Cc1cccc(N)c1N,inactive,–
CCN(CC)CCO,inactive,–
Cn1cc(-c2ccccc2)c(=O)c(-c2cccc(C(F)(F)F)c2)c1,inactive,–
CCNS(=O)(=O)C(F)(F)C(F)(F)C(F)(F)C(F)(F)C(F)(F)C(F)(F)C(F)(F)C(F)(F)F,inactive,44.5 µM (active) and 21.9 µM (active)

SMILES,outcome,AC50
CCOC(=O)[C@]1(c2ccccc2)Oc2ccccc2[C@@H]1N,inactive,–
Clc1ccc(C(c2ccc(Cl)cc2)C(Cl)(Cl)Cl)cc1,inactive,–
COP(=S)(OC)SCN1C(=O)c2ccccc2C1=O,inactive,–
O=C(Oc1ccc(Br)cc1)N1CCN2CCC1CC2,inactive,–
c1ccc(C2CO2)cc1 (stereo not given),inactive,–
O=[N+]([O-])C(Br)(CO)CO,inactive,–
N#CC(Br)Br,inactive,–
Nc1cc(Cl)cc(C(=O)O)c1Cl,inactive,–
COc1cc(C=O)cc2c1[C@H](COC(N)=O)[C@]1(OC(C)=O)ON2C[C@H]2[C@@H]1N2C(C)=O,–,2.63 µM (active)
Oc1ccc2ccc3cccc4ccc1c2c34,–,32.4 µM (active)
CCCCCOC(=O)c1ccccc1C(=O)OCCCCC,inactive,–
c1ccc2c(c1)oc1ccccc12,inactive,–
COC(=O)Nc1nc2ccccc2[nH]1,inactive,–
C[N+](C)(C)CC1CO1 (stereo not given),inactive,–
OCCOCCO,inactive,–
CC(C)(C)OOC(=O)c1ccccc1,inactive,–
CC(C)N(Cc1ccccc1)C(=O)C(C)(C)C,inactive,–
C=CCc1ccc2c(c1)OCO2,inactive,–
CCCCCCCCn1sccc1=O,–,8.59 µM (active)
